Test results reported in PubChem BioAssay (NCI).
Where “and” joins values, the source holds several entries; their conditions need not be identical. Equal entries are not always repeated. The panel holds about 83,000 compounds, 20% with a hit somewhere; the sample as a whole holds those more often.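 Plates (96-well) were seeded with cells, treated with compound at one concentration, and incubated for 48 hours before percent growth was determined.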 Calls of active or inactive are those of the source. The calls were made as follows: active = growth percent below 10; inactive = the rest.

The molecules below were run on HL-60(TB) leukemia (assay: NCI-60 one-dose screen, 48 h (100 = growth as untreated, 0 = no growth, -100 = all killed)). Conditions: 10 µM unless noted.
In the case of `CCN1C(=O)/C(=C/N2N=C(c3ccc(Cl)cc3)CC2c2ccc(OC)cc2)SC1=S` (centres undefined), the growth is reported as 67.1% (inactive).
In the case of `CN(C)CCNc1nc2ccccc2c2c(=O)c3ccccc3sc12`, the growth is reported as 9.19% (active).
For `CNNc1ncnc2c1cnn2-c1ccc(S(N)(=O)=O)cc1`, the growth was 83.5% (inactive).
For `CC(C)(O)C#CC#CC(C)(C)O`, the growth was 104% (inactive).
`CCOC(=O)NC(N)=O` was tested, and the growth was 92.4% (inactive).
In the case of `Cc1c(C(=O)O[C@H]2[C@@H]3[C@H](C)CC[C@H]3[C@]3(C)O[C@@]2(C2CCCCC2)C[C@H]3OC(=O)CO)ccc2ccccc12`, the growth is reported as -31.5% (active).
With `O=C(O)C1(C(=O)O)CCC1.[NH2-].[NH2-].[Pt+2]` the growth was 103% (inactive) and 58.7% (inactive).
`CC(C)c1cc(N=O)cc(C(C)C)c1O` was tested, and the growth was 93% (inactive).
`C#Cc1cccc(Nc2ncnc3ccc(-c4cnc(N)nc4)cc23)c1` was tested, and the growth was 34.2% (inactive).
In the case of `COc1cccc(C(=O)NNc2nc(N3CCN(C4CCCCC4)CC3)nc(N3CCN(C(c4ccccc4)c4ccccc4)CC3)n2)c1`, the growth is reported as 18.5% (inactive).
`CC(=Nc1ccccc1)C1=C(O)C(Cc2ccc(O)cc2)NC1=O` (centres undefined) was tested, and the growth was -51.5% (active).
With `CC(C)(C)c1cc(NC(=O)Nc2ccc(-c3cn4c(n3)sc3cc(OCCN5CCOCC5)ccc34)cc2)no1` the growth was 18.7% (inactive) and 41% (inactive).
In the case of `CC1(C)CCCN1CCCN1c2ccccc2Sc2ccc(Cl)cc21`, the growth is reported as 46% (inactive).
With `O=C(CC12CC3CC(CC(C3)C1)C2)NCCOCCOCCNC(=O)c1cc2c(o1)C(=O)c1ccccc1C2=O` the growth was -16% (active).
